Measurements: PubChem BioAssay
Calls of active or inactive are those of the source. Unless noted, the rule behind the calls is not given here.

Key:
[1] = tested on: Wnt5a (protein binding on small-molecule microarray); test: small molecules binding Wnt5a protein – biophysical, small-molecule microarray, 635/667 nm fluorescence, primary screen (AID 1142); conditions: 635 nm fluorescence, higher = more signal;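 note: fluorescence read at 667 nm with signal to noise per printed feature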
[2] = ATP-based viability of Huh7 replicon cells – cell-based, CellTiter-Glo luminescence, basal, 48 h, cytotoxicity control for HCV replication inhibitor project, primary screen (AID 1143); conditions: higher = more signal, called active from +8 up or from −8 down;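 note: Huh7 hepatoma cells carrying a hepatitis C replication reporter with no stimulus; test concentration not given here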
[3] = Pseudomonas biofilm growth suppression – PAO1 strain, BacTiter-Glo luminescence, LB-PBS, primary screen (AID 1144); conditions: P. aeruginosa PAO1 biofilm, 12 h, higher = more signal
[4] = basal CRE-LacZ reporter activity in PC12 – cell-based, unstimulated, primary screen (AID 1145); conditions: no forskolin, luminescence, 4.5 h, higher = more signal, called active from +8 up or from −8 down
[5] = forskolin-driven CRE-LacZ activity in PC12 – cell-based, CRE-LacZ reporter, forskolin-stimulated, primary screen (AID 1146); conditions: luminescence, 4.5 h, higher = more signal, called active from +8 up or from −8 down;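 note: PC12 cells with 6xCRE LacZ reporter stimulated by forskolin 10 µM; beta-galactosidase reporter signal reflecting CREB driven transcription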
[6] = target: Streptavidin (Streptomyces avidinii) (UniProt P22629); test: compounds binding control protein streptavidin – biophysical, small-molecule microarray, 635/667 nm fluorescence, artefact control for SMM compound annotation, primary screen (AID 1147); conditions: higher = more signal;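 note: signal reflects streptavidin binding to arrayed compounds as a control protein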
Sequence of Streptavidin (Streptomyces avidinii) (P22629 whole entry, looked up): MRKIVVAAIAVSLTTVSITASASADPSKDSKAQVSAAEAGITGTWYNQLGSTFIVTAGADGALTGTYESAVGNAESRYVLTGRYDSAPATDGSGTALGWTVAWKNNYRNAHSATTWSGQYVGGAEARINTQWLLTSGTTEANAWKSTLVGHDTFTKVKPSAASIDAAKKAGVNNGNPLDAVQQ

[7] = probe aInhba binding on compound microarray – biochemical, small-molecule microarray, 635/667 nm fluorescence, primary screen (AID 1148); conditions: higher = more signal;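 note: score merges 667nm spot fluorescence with signal-to-noise for antibody binding to printed compounds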
Torsin-1A (Homo sapiens) [8] = target: Torsin-1A (Homo sapiens) (UniProt O14656); test: TOR1A wild-type binding on microarray – cell lysate, small-molecule microarray, lysate, 635/667 nm, primary screen (AID 1149); conditions: COS7 hTOR1A-WT lysate, 635 nm fluorescence, higher = more signal
Sequence of Torsin-1A (Homo sapiens) (O14656 whole entry, looked up): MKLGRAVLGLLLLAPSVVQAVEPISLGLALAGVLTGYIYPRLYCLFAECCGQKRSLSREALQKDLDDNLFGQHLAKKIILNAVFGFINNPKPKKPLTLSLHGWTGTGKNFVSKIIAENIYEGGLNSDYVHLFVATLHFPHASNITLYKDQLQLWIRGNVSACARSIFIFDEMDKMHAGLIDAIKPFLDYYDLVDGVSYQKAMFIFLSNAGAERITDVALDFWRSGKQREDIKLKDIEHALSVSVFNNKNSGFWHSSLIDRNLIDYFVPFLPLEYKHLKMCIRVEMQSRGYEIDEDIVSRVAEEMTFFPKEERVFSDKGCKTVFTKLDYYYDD

Torsin-1A (Homo sapiens) [9] = target: Torsin-1A (Homo sapiens) (UniProt O14656); test: torsin A mutant lysate binding on microarrays – cell lysate, small-molecule microarray, COS7 lysate, 635/667 nm fluorescence, primary screen (AID 1150); conditions: COS7 hTOR1A mutant lysate, 635 nm fluorescence, higher = more signal;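 note: score pools 667 nm emission and signal to noise measuring lysate protein binding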
[10] = tested on: Sonic hedgehog protein (Shh); test: Sonic hedgehog microarray binding compounds – biochemical, small-molecule microarray, 635/667 nm fluorescence, primary screen (AID 1151); conditions: 635 nm fluorescence, higher = more signal;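 note: Shh protein binding to compounds spotted on small-molecule microarray slides; score combines spot fluorescence intensity with signal-to-noise across triplicate slides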
[11] = optical density shifts of acrAB sulA E. coli – strain DRC41, OD650, 48 h, E. coli filamentation inducer project, primary screen (AID 1152); conditions: higher = more signal, called active from +8 up or from −8 down;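 note: E. coli MC1000 strain DRC41 lacking acrAB efflux pump and sulA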
[12] = probe aLefty1 binding on compound microarray – biochemical, small-molecule microarray, 635/667 nm fluorescence, primary screen (AID 1153); conditions: higher = more signal;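 note: score merges spot fluorescence with signal-to-noise ratio from the scanned slide images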
[13] = plasmodial surface anion channel blockers, osmotic lysis – cell-based, P. falciparum Indochina, OD700, 1 h, primary screen (AID 1154); conditions: P. falciparum Indochina infected RBC osmotic lysis, higher = more signal, called active from +8 up or from −8 down
[14] = plasmodial surface anion channel blockers, osmotic lysis – cell-based, P. falciparum Indochina, OD700, 2 h, primary screen (AID 1155);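 note: lysis reports solute entry through the parasite surface anion channel PSAC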; conditions: P. falciparum Indochina infected erythrocytes, higher = more signal, called active from +8 up or from −8 down
[15] = changes in parasitized red cell lysis, either direction – P. falciparum Indochina, OD700, 3 h, PSAC antagonist project, primary screen (AID 1156); conditions: P. falciparum-infected erythrocytes, osmotic lysis, higher = more signal, called active from +8 up or from −8 down
[16] = plasmodial surface anion channel blockers, osmotic lysis – cell-based, P. falciparum Indochina, OD700, 18 h, primary screen (AID 1157); conditions: P. falciparum Indochina infected erythrocytes, osmotic lysis OD700, 18 h; higher = more signal, called active from +8 up or from −8 down
[17] = S6 kinase pathway phospho-S6 level changes – cell-based, A549, cytoblot, luminescence, serum-stimulated, primary screen (AID 1158); conditions: 5 h, higher = more signal;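 note: serum-stimulated A549 lung adenocarcinoma cells; signal is phosphorylated S6 detected by cytoblot immunostaining with HRP secondary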
[18] = target: NADPH oxidase 2 (Homo sapiens) (UniProt P04839); test: compounds shifting NOX2 Amplex Red fluorescence – cell-based, HEK293-NOX2, PMA-stimulated, NOX inhibitor project, primary screen (AID 1159); conditions: 45 min, higher = more signal, called active from +8 up or from −8 down; note: test concentration not given here
Sequence of NADPH oxidase 2 (Homo sapiens) (P04839 whole entry, looked up): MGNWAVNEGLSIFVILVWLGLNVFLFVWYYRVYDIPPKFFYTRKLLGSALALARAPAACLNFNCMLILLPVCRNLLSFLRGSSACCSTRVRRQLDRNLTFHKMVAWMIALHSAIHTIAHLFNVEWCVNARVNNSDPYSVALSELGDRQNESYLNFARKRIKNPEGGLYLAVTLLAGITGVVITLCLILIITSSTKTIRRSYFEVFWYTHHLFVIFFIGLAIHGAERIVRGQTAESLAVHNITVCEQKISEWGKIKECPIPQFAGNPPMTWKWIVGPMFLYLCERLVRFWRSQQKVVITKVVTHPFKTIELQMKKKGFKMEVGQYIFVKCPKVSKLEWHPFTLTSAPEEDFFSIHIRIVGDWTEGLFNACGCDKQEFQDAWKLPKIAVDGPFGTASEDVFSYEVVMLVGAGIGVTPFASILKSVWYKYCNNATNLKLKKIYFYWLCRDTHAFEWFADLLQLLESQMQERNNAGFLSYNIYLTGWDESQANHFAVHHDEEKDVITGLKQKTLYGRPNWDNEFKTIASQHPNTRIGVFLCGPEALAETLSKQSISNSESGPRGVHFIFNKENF

[19] = target: NADPH oxidase 4 (Homo sapiens) (UniProt Q9NPH5); test: compounds shifting NOX4 Amplex Red fluorescence – cell-based, HEK293-NOX4, tetracycline-induced, NOX inhibitor project, primary screen (AID 1160); conditions: HEK293-NOX4, Amplex Red H2O2 fluorescence, 45 min; higher = more signal, called active from +8 up or from −8 down
Sequence of NADPH oxidase 4 (Homo sapiens) (Q9NPH5 whole entry, looked up): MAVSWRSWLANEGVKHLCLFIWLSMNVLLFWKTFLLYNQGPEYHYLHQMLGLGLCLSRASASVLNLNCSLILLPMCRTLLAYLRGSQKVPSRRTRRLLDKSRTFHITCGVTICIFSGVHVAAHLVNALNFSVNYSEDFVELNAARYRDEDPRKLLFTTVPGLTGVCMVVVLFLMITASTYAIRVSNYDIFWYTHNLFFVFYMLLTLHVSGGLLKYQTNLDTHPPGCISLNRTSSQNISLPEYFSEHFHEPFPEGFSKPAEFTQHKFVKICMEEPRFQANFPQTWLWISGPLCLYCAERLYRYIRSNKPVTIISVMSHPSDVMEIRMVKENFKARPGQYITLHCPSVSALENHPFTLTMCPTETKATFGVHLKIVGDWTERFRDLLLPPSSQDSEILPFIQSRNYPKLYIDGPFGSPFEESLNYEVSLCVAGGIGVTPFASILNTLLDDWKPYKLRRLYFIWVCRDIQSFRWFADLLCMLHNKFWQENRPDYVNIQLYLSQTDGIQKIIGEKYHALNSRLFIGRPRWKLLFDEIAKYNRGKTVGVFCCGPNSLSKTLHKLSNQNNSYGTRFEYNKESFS

[20] = target: NADPH oxidase 5 (Homo sapiens) (UniProt Q96PH1); test: compounds shifting NOX5 Amplex Red fluorescence – cell-based, HEK293-NOX5, NOX inhibitor project, primary screen (AID 1161); conditions: HEK293-NOX5, ionomycin, 45 min, higher = more signal
Sequence of NADPH oxidase 5 (Homo sapiens) (Q96PH1 whole entry, looked up): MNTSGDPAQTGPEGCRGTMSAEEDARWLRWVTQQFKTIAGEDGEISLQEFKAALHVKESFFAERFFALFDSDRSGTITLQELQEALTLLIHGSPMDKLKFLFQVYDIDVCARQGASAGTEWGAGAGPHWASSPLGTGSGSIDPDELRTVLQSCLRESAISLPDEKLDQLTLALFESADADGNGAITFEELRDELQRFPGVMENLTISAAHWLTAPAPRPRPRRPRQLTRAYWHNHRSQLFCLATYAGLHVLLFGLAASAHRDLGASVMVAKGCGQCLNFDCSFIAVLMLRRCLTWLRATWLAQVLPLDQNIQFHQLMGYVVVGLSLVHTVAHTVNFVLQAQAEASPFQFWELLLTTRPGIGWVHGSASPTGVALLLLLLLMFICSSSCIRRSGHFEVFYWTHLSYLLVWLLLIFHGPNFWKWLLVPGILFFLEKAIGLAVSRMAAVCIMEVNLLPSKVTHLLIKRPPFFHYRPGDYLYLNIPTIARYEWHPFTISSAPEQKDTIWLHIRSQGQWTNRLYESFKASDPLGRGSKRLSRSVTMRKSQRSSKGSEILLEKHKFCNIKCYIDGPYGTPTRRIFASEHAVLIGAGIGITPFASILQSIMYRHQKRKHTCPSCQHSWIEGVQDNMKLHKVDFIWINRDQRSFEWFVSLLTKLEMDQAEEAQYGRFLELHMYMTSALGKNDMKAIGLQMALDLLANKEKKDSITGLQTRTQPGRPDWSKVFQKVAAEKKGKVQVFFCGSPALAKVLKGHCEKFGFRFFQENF

Row | SMILES | composite z-score [1] | z-score [2] | z-score [3] | z-score [4] | z-score [5] | composite z-score [6] | composite z-score [7] | composite z-score (Torsin-1A (Homo sapiens) [8]) | composite z-score (Torsin-1A (Homo sapiens) [9]) | composite z-score [10] | z-score [11] | composite z-score [12] | z-score [13] | z-score [14] | z-score [15] | z-score [16] | z-score [17] | z-score [18] | z-score [19] | z-score [20]
1 | C=CC[C@@H]1C=C[C@H](ON=Cc2ccc(C(=O)N3[C@H](c4ccc(C)cc4)[C@@H](C)CC[C@H]3C(=O)OC)cc2)[C@@H](CO)O1 | 0.14 | -1.33 (inactive) | 0.694 (inactive) | 3.89 (inactive) | 0.062 (inactive) | -0.161 | -0.0791 | -0.0434 | 0.0034 | 0.68 | 0.69 (inactive) | -0.0945 | 2.78 (inactive) | 0.852 (inactive) | -0.273 (inactive) | 0.637 (inactive) | -1.15 | -0.428 (inactive) | 0.569 (inactive) | -0.0942
2 | O=C1[C@H]2[C@H]3[C@H](O)[C@H](O)CC(=NOC[C@@H](O)COCc4ccco4)[C@H]3CC[C@H]2C(=O)N1C1CCCCC1 | 0.257 | -2.97 (inactive) | -0.925 (inactive) | 3.33 (inactive) | 0.279 (inactive) | -0.112 | 0.158 | 2.07 | 1.64 | 1.54 | -0.708 (inactive) | 0.0245 | 1.6 (inactive) | -1.23 (inactive) | 0.786 (inactive) | -2.32 (inactive) | 0.988 | -2.55 (inactive) | -0.583 (inactive) | -1.66
3 | C[C@H](c1ccccc1)N1C(=O)[C@H]2[C@H]3[C@H](O)[C@H](O)CC(=O)[C@@H]3CC[C@H]2C1=O | 0.507 | -1.37 (inactive) | 0.00143 (inactive) | -0.885 (inactive) | -0.997 (inactive) | 0.239 | -0.0059 | 0.458 | 0.208 | 0.694 | -0.228 (inactive) | 0.173 | 0.12 (inactive) | 0.321 (inactive) | 0.151 (inactive) | -0.12 (inactive) | -0.448 | 0.292 (inactive) | -0.112 (inactive) | -0.092
4 | COc1ccc(COC(=O)NN=C2C[C@@H](O)[C@@H](O)[C@@H]3[C@@H]4C(=O)N(c5ccc(F)cc5F)C(=O)[C@@H]4CC[C@@H]23)cc1 | -0.207 | 0.0335 (inactive) | 1.02 (inactive) | 1.61 (inactive) | -0.0874 (inactive) | 0.509 | -0.0762 | -0.372 | 0.389 | -1.13 | 0.0009 (inactive) | 0.235 | 5.54 (inactive) | 0.54 (inactive) | 1.15 (inactive) | 0.302 (inactive) | 0.281 | 1.5 (inactive) | -1.98 (inactive) | -1.12
5 | COc1ccc(O[C@@H]2[C@H](O)CO[C@H]2C=CC#Cc2ccccc2)cc1 | -0.02 | 0.163 (inactive) | 0.995 (inactive) | 0.201 (inactive) | 0.415 (inactive) | -0.31 | -0.0762 | 0.23 | 0.286 | 0.332 | -0.939 (inactive) | -0.147 | 2.74 (inactive) | 0.488 (inactive) | 0.356 (inactive) | 0.0508 (inactive) | -0.367 | 0.0749 (inactive) | 1.23 (inactive) | 1.46
6 | Cc1ccc(S[C@]2(C(=O)NCC(F)(F)F)CC(=O)N(Cc3ccccc3Cl)[C@@H]2c2ccc(CO)cc2I)cc1 | -0.273 | -1.36 (inactive) | 0.977 (inactive) | 3.13 (inactive) | 2.82 (inactive) | -0.809 | -0.152 | -0.396 | 0.288 | -0.155 | 0.973 (inactive) | 0.051 | 5.02 (inactive) | 0.898 (inactive) | 0.276 (inactive) | 0.524 (inactive) | -0.35 | 0.861 (inactive) | -1.67 (inactive) | 0.799
7 | NCCCCCNC(=O)[C@@H]1C[C@@H]2C(=O)N3CCC[C@H]3C(=O)N2[C@@H]1c1cccc(OCCO)c1 | 0.369 | 0.902 (inactive) | -0.0862 (inactive) | -0.264 (inactive) | 0.325 (inactive) | 0.899 | 1.15 | -0.0659 | 1.36 | 0.696 | -0.221 (inactive) | 1.55 | 3.25 (inactive) | 0.506 (inactive) | 0.744 (inactive) | 0.0814 (inactive) | 0.0413 | 2.41 (inactive) | 1.19 (inactive) | 0.961
8 | CCc1cccc(NC(=O)O[C@H]2[C@H](OC(=O)Nc3ccc4c(c3)OCO4)[C@@H](OC(=O)Nc3ccc4c(c3)OCO4)[C@@H](OC)O[C@@H]2CO)c1 | 0.546 | -3.35 (inactive) | -1.21 (inactive) | 0.101 (inactive) | -0.684 (inactive) | 1.28 | 0.0073 | 1.14 | 0.731 | 1.76 | 0.861 (inactive) | 1.01 | 7.56 (inactive) | 1.22 (inactive) | 1.37 (inactive) | 0.495 (inactive) | 0.19 | -3.12 (inactive) | -0.812 (inactive) | -1.87
